Screening results: PubChem, National Center for Advancing Translational Sciences (NCATS)
The full list was thinned out, with hits kept by preference.
OvCa metastasis: Primary qHTS assay for Inhibitors of ovarian cancer metastasis using an organotypic tumor microenvironment (TME) model. AID 1963576, 2024. Potency, µM (series often up to 45.8 µM), without a hit: at the top dose activity change, negative = inhibition, usual class: inhibitors. SKOV3ip1-GFP adhesion/invasion on 3D omental model, fluorescence. actives 0.1% (n = 46,000);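 also: plate controls were DMSO wells for no effect and tomatine positive control wells for full effect; nearly all actives have a fitted effect of over 65% in size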
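Primary human omental fibroblast/mesothelial 3D culture pre-formed 48 h. SKOV3ip1-GFP cells added with compounds (0.36-46 umol/L), incubated 2 h RT/16 h 37 C, fixed; GFP cells quantified at 488/509 nm.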
p53null 32C kill: qHTS Screen for Compounds that Selectively Target Cancer Cells with p53 Mutations: Cytotoxicity of p53 Null Cells at the Permissive Temperature; H1299-neo p53 null cells, ATP luminescence, 24 h, 32C; actives 0.62% (n = 55,000); AID 903, 2007; Potency, µM (doses to about 46.1 µM), for inactives: at the highest dose activity change, negative = cytotoxicity, usual class: cytotoxic;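 also: 0% = DMSO only and -100% = full killing by 100 µM tamoxifen; nearly all actives have a fitted effect of over 55% in size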
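Cytotoxicity: H1299-neo (no p53), 32C, 24 h treatment. Concentrations up to 46 uM. Readout cellular ATP, luminescence. Normalization to DMSO basal and tamoxifen 100 uM maximal kill.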
p53null 39C kill: qHTS Screen for Compounds that Selectively Target Cancer Cells with p53 Mutations: Cytotoxicity of p53 Null Cells at the Nonpermissive Temperature; H1299 p53-null (neo) cells, 39C, ATPlite viability, 24 h; Potency, µM (highest dose often 46.1 µM), for inactives: at the highest dose activity, negative = cell killing, most hits filed as cytotoxic; actives 0.97% (n = 55,000);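 also: 0% = DMSO only and -100% = full killing by 100 µM tamoxifen; nearly all actives have a fitted effect of over 50% in size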
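H1299 lung cancer cells, p53-null (H1299-neo) or expressing p53 A138V (H1299-p53A138V), were plated overnight at 37C, then exposed to compounds at up to 46 uM for 24 hr at 39C. Viability was read by ATP-based luminescence.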
NTMT1 inhibitor: Primary qHTS for Inhibitors of N-terminal methyltransferase 1 (NTMT1): MTaseGlo Assay; actives 2.5% (n = 59,000); AID 1645870, 2021; NTMT1 MTase-Glo SAH luminescence, purified enzyme; N-terminal Xaa-Pro-Lys N-methyltransferase 1 (Homo sapiens), Q9BV86; Potency, µM (titrated, usually from 114 µM), inactives show at the top dose activity change, negative = inhibition, most hits filed as inhibitors;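 also: plate controls were DMSO vehicle for no effect and no enzyme for full effect; nearly all actives have a fitted effect of over 65% in size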
Target sequence (Q9BV86 whole entry, looked up): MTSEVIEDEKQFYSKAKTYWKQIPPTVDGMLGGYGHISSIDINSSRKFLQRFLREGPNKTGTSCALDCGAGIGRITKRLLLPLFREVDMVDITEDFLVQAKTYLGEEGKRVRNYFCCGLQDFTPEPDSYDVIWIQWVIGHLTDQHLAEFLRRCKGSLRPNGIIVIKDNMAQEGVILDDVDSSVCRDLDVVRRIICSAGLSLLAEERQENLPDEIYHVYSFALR
* marks the source's active call; other numbers are inactive results; i = inactive; ? = inconclusive; . = not tested or not shown; ! = a repeat was not active; [ ] = another dose, or the depositor's remark. Calls follow the shape of the dose curve; as a rule, active = well fitted curve in the direction sought with a large enough effect; inconclusive = small, poorly fitted or top-dose-only effect, or another doubt; inactive = no such curve, though single readings can be large; an effect the other way counts as inactive or inconclusive. Potency is read from the fitted curve at half-maximal effect.

SMILES	OvCa metastasis	p53null 32C kill	p53null 39C kill	NTMT1 inhibitor
Cc1c[nH]c2nc(Nc3ccc(N4CCN(C)CC4)c(F)c3)nc(-c3cccc(CC#N)c3)c12	.	.	.	25µM*
O=S(=O)(c1cccc2ccccc12)N1CCN(c2ccc(Cl)c(Cl)c2)CC1	i	-1%	-21%	5%
O=C(CN1C(=O)C2(SCC(=O)N2c2ccccc2)c2ccccc21)NCc1ccccc1 (stereo not drawn)	1%	-3%	17%	89µM*
Cc1cn([C@H]2C[C@H](O)[C@@H](CO)O2)c(=O)nc1N	.	.	.	16%
COc1ccc(-c2cc(C(F)(F)F)nc(SCCC(=O)Nc3ccccc3F)n2)cc1	0%	-5%	-19%	0%
CCc1ccc(-n2nc(CO)c(C(=O)NCC(c3ccccc3)c3ccccc3)n2)cc1	-6%	0%	-14%	6%
Cc1ccc(-c2ccc(=O)n(CC(=O)NCCc3ccncc3)n2)cc1	.	.	.	12%
O=C1CCCC2=C1C(c1[nH]ncc1Cl)N=C(Nc1ccn[nH]1)N2 (stereo not drawn)	.	.	.	10%
O=C(COc1ccccc1)Nc1sc2c(c1C(=O)Nc1ccccc1Cl)CCCCC2	i	1%	-3%	18%
CCCCN(C)CCNC(=O)C1CCN(c2nc3ccc(CC)cc3s2)CC1	?	?	3.2µM*	-24%
Cc1nnc(N2CCC(C(=O)NCCc3ccccc3Cl)CC2)c2nn(-c3ccccc3)c(C)c12	?	?	10µM*	?
COc1cccc(-n2c(SCC(=O)Nc3cccc(Cl)c3)nc3c(oc4ccccc43)c2=O)c1	76%	-4%	12%	-20%
O=C1C(Cl)=C(NCCN2CCOCC2)C(=O)c2ncccc21	5.9µM*	.	.	?
COc1ccc(-c2nc(CN3CCC(C(=O)NCCCN4CCN(c5ccccc5F)CC4)CC3)c(C)o2)cc1OC	7.1µM*	-18%	-30%	-18%
N=c1n(CCN2CCCCC2)c2ccccc2n1CC(O)COc1ccc(Cl)cc1Cl (stereo not drawn)	?	18µM*	13µM*	?
COc1ccc(-c2nc3cc(NC(=O)Cc4ccc(Cl)cc4)ccc3o2)cc1OC	-3%	?	10µM*	?
Cc1nnc(N2CCCC(C(=O)NCc3ccccc3)C2)c2nn(-c3ccccc3)c(C)c12 (stereo not drawn)	i	0%	2%	13%
CCCCNC(=O)c1nn(C)c2c1CSc1ccccc1-2	-5%	-2%	0%	79µM*
COc1ccc(C(=O)COC(=O)c2cccc(NC(=O)c3ccc(OC)c(OC)c3)c2)cc1	-7%	16µM*	?	7%
Cc1ccc(NC(=O)CSc2c3c(nc4ccccc24)CCCC3)cc1F	-23%	73%	22µM*	-3%
O=C(NCCN1CCCCC1)c1ccc(Cn2c(SCc3ccc(F)cc3)nc3cccnc32)cc1	?	16µM*	?	?
COCCCNC(=O)c1ccc(CSc2nc3cccnc3n2Cc2ccc(OC)cc2)cc1	i	4%	-25%	-5%
c1nc(NCc2ccc3c(c2)OCO3)c2cc(-c3ccc4c(c3)OCCO4)ccc2n1	.	.	.	-2%
COc1ccc(C2CC(=O)N3CN(C4CCCCC4)CSC3=C2C#N)cc1 (stereo not drawn)	-5%	5%	2%	13µM*
CC(C)(C)OC(=O)N1CCN(c2ccc(NCc3ccc4c(c3)OCO4)cc2)CC1	.	.	.	-9%
SMILES	OvCa metastasis	p53null 32C kill	p53null 39C kill	NTMT1 inhibitor
Cc1ccc(-n2ncc3c(NCCO)ncnc32)cc1Cl	0%	?	18%	35µM*
COc1ccccc1NC(=O)c1cc2ccc3cccnc3c2[nH]1	0%	?	-7%	-10%
CCOC(=O)c1[nH]c2c(c1C)CCC(c1ccco1)C2 (stereo not drawn)	.	.	.	-1%
CC(=O)Nc1sc2c(c1-c1ccccc1F)CCNC2	.	.	.	1%
O=C(O)c1ccc(-c2c[nH]c3ncc(-c4ccccc4)cc23)cc1C1CCCC1	-10%	.	.	25µM*
Cc1ccc(-c2ccc(=O)n(CC(=O)N(C)C(C)c3ccco3)n2)cc1 (stereo not drawn)	.	.	.	-28%
COc1ccc(C(=O)Nc2ccc(C(=O)OCC(=O)c3cccc4ccccc34)cc2)cc1	.	.	23%	.
CN1C(=O)[C@@H](NC(=O)c2cc(Cc3ccccc3)on2)COc2ccccc21	.	.	.	6%
Cc1[nH]c(C=C2C(=O)Nc3ccc(S(=O)(=O)N(C)c4cccc(Cl)c4)cc32)c(C)c1C(=O)N1CCN(C)CC1	13%	.	.	4%[57.5 µM]
COC(=O)C1=C(C)NC(c2ncc(F)cc2F)=N[C@@H]1c1ccc(F)cc1Cl	.	.	.	19%
CCc1ccc(S(=O)(=O)c2cnc(SCC(=O)Nc3ccc(OC)cc3OC)[nH]c2=O)cc1	4%	1%	14%	-18%
OC[C@@]1(O)CO[C@@H](OC[C@H]2O[C@@H](Oc3ccccc3)[C@H](O)[C@@H](O)[C@@H]2O)[C@@H]1O	.	.	.	-5%[29.8 µM]
Cc1ccc(-c2nc(NC(=O)CSc3cc(C)c4ccccc4n3)ns2)cc1	-3%	-2%	-6%	40µM*
O=C(c1cc2sccc2n1Cc1ccccc1)N(CCc1ccc(O)c(O)c1)Cc1ccccc1	.	.	.	-2%[57.5 µM]
O=S(=O)(Nc1ccc(-c2cccnc2)c2cccnc12)c1cccc(C(F)(F)F)c1	.	.	.	14%
COc1cc(O)c(C(CC(=O)N2CCCC(C(F)(F)F)C2)c2ccc3c(c2)OCO3)c(OC)c1 (stereo not drawn)	.	.	.	10%
CN(C)c1cccc(NS(=O)(=O)c2ccc(NC(=O)Cc3ccc(Cl)c(Cl)c3)cc2)c1	.	.	.	12%[57.5 µM]
Cn1cc(/C=C/C(=O)c2cccc(F)c2)cc1/C=C/C(=O)NO	.	.	.	-25%
CC(C)c1onc(-c2c(Cl)cccc2Cl)c1COc1ccc(/C=C/c2cccc(C(=O)O)c2)c(Cl)c1	.	.	.	32µM*
CCCN1CCN(CCCNC(=O)c2ccc3c(c2)sc2nc(-c4ccc(OCC)cc4)cn23)CC1	?	?	25µM*	?
COc1cc2c3c(n(CCCN4CCOCC4)c(=O)c2cc1OC)-c1cc2c(cc1C3=O)OCO2	.	.	.	9%
Cc1cc(N[S+](=O)([O-])c2ccc(NC(=O)Cc3ccc4nccnc4c3)cc2)no1	.	.	.	6%
CC1(C)S[C@H]2[C@H](NC(=O)[C@@H](N)c3ccc(O)cc3)C(=O)N2[C@H]1C(=O)O	.	.	.	-7%
